Test results: PubChem BioAssay AID1007 (NMMLSC, 2008)
Out of some 190,000 compounds screened, about 80 (0.04%) were called active. Cut-off read from the data, not from the text of the source: active = inhibition above about 40%. Only a sample is shown.

target: Bcl-2-like protein 1 (Homo sapiens) (UniProt Q07817); assay: inhibitors of Bim-Bcl-XL binding, primary screen, biochemical, multiplexed, bead flow cytometry, human Bcl-XL (AID 1007); details: Bim peptide-Bcl-XL binding, fluorescence, at 10 µM, hits give high values
Sequence (Q07817 whole entry, looked up): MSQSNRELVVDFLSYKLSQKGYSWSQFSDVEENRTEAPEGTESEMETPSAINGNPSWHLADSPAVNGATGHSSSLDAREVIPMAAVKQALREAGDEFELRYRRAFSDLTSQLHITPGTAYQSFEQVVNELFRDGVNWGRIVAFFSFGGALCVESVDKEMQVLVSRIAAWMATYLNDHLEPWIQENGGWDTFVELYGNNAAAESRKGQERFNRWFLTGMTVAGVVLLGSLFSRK

inhibition, inactive:
COc1ccc(-c2[nH]ncc2CN(C)Cc2cccnc2)c(F)c1 0%
Cc1ccc2c(c1)C1CN(C)CCC1N2S(=O)(=O)c1ccc(Oc2ccc([N+](=O)[O-])cc2)cc1 (stereo unspecified) -1%
CS(=O)(=O)N(CC(=O)N/N=C/c1ccccn1)c1ccc(Oc2ccccc2)cc1 -4%
CCOCCCNC(=O)C(=O)NCCCOCC -11%
O=C(COC(=O)Cc1ccc(F)cc1)Nc1cc(S(=O)(=O)N2CCOCC2)ccc1N1CCCC1 -11%
Cc1nc(N2CCC(C)CC2)c2c(C)c(C(=O)Nc3cc(F)ccc3C)sc2n1 -5%
Cc1ccc(C)c(CSc2nc(-c3ccco3)nc3c2c(=O)n(C)c(=O)n3C)c1 -2%
CCN(CC)CCn1c(/N=C/c2cc(Br)ccc2O)nc2ccccc21 -11%
O=[N+]([O-])c1ccccc1Nc1ccc(O)cc1 -5%
Cc1c(C(=O)O)nnn1-c1nonc1N 0%
CN1CCN(C(CNS(=O)(=O)c2cccs2)c2cccnc2)CC1 (stereo unspecified) 0%
O=C(Cc1cccs1)N/N=C/c1ccc(OCc2ccccc2)cc1 -4%
O=C(Nc1ccc2oc(-c3ccccc3F)nc2c1)c1ccco1 0%
O=c1c(Cl)c(NCc2ccc(F)cc2Cl)cnn1C12CC3CC(CC(C3)C1)C2 -8%
COC(=O)c1ccc(OCC(O)CN(CCO)CC(O)Cn2ccc3ccccc32)cc1 (stereo unspecified) -8%
CCc1ccc(-c2cc(C(=O)NN3CCN(C)CC3)c3ccccc3n2)cc1 -6%
COc1ccc(CCc2nnc(CCC(=O)NCc3cnn(-c4ccccc4C)c3)o2)cc1 0%
Cc1ccc(NC(=O)Cn2cccc2C2=NC(c3ccccc3)CO2)c(C)c1 (stereo unspecified) -2%
CC(Sc1nc2c([nH]c3ccccc32)c(=O)n1C)c1ccccc1 (stereo unspecified) -6%
O=C(Nc1ccccc1C(=O)N1CCOCC1)c1ccc(Cl)cc1 0%
Cc1nnc(SCC2=C(C(=O)O)N3C(=O)C(NC(=O)Cn4nc(C)c(Cl)c4C)C3SC2)s1 (stereo unspecified) -6%
O=C(NC(CC(=O)N1CCN(c2ccccc2)CC1)c1ccccc1)c1ccccc1Cl (stereo unspecified) -6%
COc1ccc(NC(=O)COc2ccc(C(=O)OCC(=O)N(C)C3CCS(=O)(=O)C3)cc2OC)cc1 (stereo unspecified) -2%
Cn1c(CCC(=O)Nc2ccccc2F)nnc1SCC(=O)Nc1ccccc1Cl -5%
COc1ccc(NC(=O)CC2C(=O)OCC3CCCCN32)cc1Cl (stereo unspecified) -4%
O=[N+]([O-])c1cccc(S(=O)(=O)N2CCCCCC2)c1 -7%
CCN1CCC2(CC1)N=C(c1ccc(F)cc1)C(=S)N2C(=O)c1ccc(C)cc1 -10%
Cc1ccc2c(=O)oc(N(C)C)nc2c1 1%
Cc1cc(C)c(C(N)=O)c(Cl)n1 -2%
CCOC(=O)c1ccc(NC(=O)C2CC(=O)Nc3nc4ccccc4n32)cc1 (stereo unspecified) 2%
CCn1c(N)c(Br)c(=O)[nH]c1=O -2%
C#Cc1ccc([C@@H]2C=C(C(=O)O)O[C@H](OCCCCO)C2)cc1 -4%
CCN(CC)CC1(O)CCN(C(=O)c2ccc(Cl)c(Cl)c2)CC1 0%
CCC(CC)c1nnc(NC(=O)/C=C/c2ccco2)s1 -8%
O=C(NCc1ccco1)C(=O)c1cn(CC(=O)N2CCCCCC2)c2ccccc12 -2%
COc1ccc(CNC(=O)CCCn2nc(C)c([N+](=O)[O-])c2C)cc1 -4%
O=C(N1CCCC1)C12CC3CC(C1)CC(C(=O)N1CCCC1)(C3)C2 -4%
Cc1ccccc1CN(c1ccc(C(=O)NCC2CCCO2)cc1)S(C)(=O)=O (stereo unspecified) -6%
O=C(c1cccc(F)c1)N1CCN(c2ccc([N+](=O)[O-])c3cccnc23)CC1 -4%
COc1cccc(C(=O)N2CCCC(CCC(=O)NCc3ccc(F)c(F)c3)C2)c1 (stereo unspecified) -1%
CCOC(=O)CCCNC(=O)COC(=O)c1cc(Br)c(Br)s1 2%
Cc1ccccc1-c1n[nH]c(=S)n1/N=C/c1ccc(-c2ccccc2Br)o1 -1%
CC1CCCC(C)N1/N=C/c1ccccc1OC(F)F (stereo unspecified) 2%
O=C1NC(c2ccccc2)CCC1(Cl)Cl (stereo unspecified) -5%
O=C(O)CC(SCC(=O)Nc1ccc(Br)cc1)C(=O)O (stereo unspecified) -2%
COc1cc(Cl)c(C)cc1NC(=O)COC(=O)c1cc(SC)ccc1Cl -6%
COC(=O)c1ccccc1SC1CC(=O)N(c2cccc(C)c2)C1=O (stereo unspecified) -2%
Cc1ccc(NC(=O)Nc2nnc(-c3ccncc3)s2)cc1 -2%
OCCn1c(-c2ccccc2)csc1=Nc1ccccc1 -3%
COc1ccccc1N1CCN(/N=C\C(Br)=C\c2ccccc2)CC1 -1%
Cc1nc2c(C(=O)NCc3cccs3)cnn2c(C)c1Cc1ccc(F)cc1 1%
O=C(CN(c1cccc(Cl)c1)S(=O)(=O)c1ccccc1)NN=C1CCCC1 -1%
CC(C)C(=O)Nc1c(O)c2ccccc2[nH]c1=O -4%
Cc1cc(C(=O)CCl)c(C)n1CC1COc2ccccc2O1 (stereo unspecified) 0%
COc1cccc2c(N/N=C/c3ccco3)cc(C)nc12 0%
CCc1ccccc1N1C(=O)C2C3CC(=O)C(c4ccccc43)C2C1=O (stereo unspecified) -2%
Cn1nnnc1-c1cc(Cl)cc(Cl)c1 0%
O=C(Oc1ccccc1Cl)c1ccc(N2CCOCC2)c([N+](=O)[O-])c1 3%
COc1ccc(Nc2nc(N)nc(CSC(=S)N3CCC(C)CC3)n2)cc1 20%
CC1CCN(c2ccc(C(=O)Nc3nnc(C4CC4)s3)cc2[N+](=O)[O-])CC1 -12%
NS(=O)(=O)c1cccc(NC(=O)COC(=O)/C=C/c2ccco2)c1 -2%
N#CC1=C(N)Oc2[nH]c(=S)[nH]c(=O)c2C12C(=O)Nc1ccccc12 (stereo unspecified) -1%
Nc1[nH][nH]c(=O)c1N=Nc1ccc2c(c1)OCO2 0%
Cc1cc[n+](-c2[nH]c(=O)sc2/C=N/NC(=O)c2ccccc2[O-])cc1C -7%
O=C(NCC(O)c1ccc([N+](=O)[O-])cc1)C1CCCCC1 (stereo unspecified) 0%
CCCC(C)C(=O)NCc1ccncc1 (stereo unspecified) 0%
CCOc1ccc(S(=O)(=O)Nc2nccs2)cc1 -2%
CCOC(=O)c1c(C)n(C)c2ccc(OC)c(NS(=O)(=O)CC)c12 -7%
COc1cc(C(=O)NCc2ccc3c(c2)cc(C)n3C)cc(OC)c1OC -2%
O=c1[nH]oc(O)c1-c1ncc(C(F)(F)F)cc1Cl -2%
COc1ccc(CC(=O)N[C@@H](CCSC)c2nc3ccccc3[nH]2)cc1 -5%
Cc1cccc(NC(=S)NC(=O)c2ccc(Br)o2)c1 0%
Cc1c(-c2cccc(Cl)c2)nc2ccccc2c1C(=O)OCC(=O)N(C)C1CCS(=O)(=O)C1 (stereo unspecified) 0%
CCOC(=O)C1=C(C)N=C2c3ccccc3C(=O)C2C1c1ccc(Br)cc1 (stereo unspecified) -6%
Cc1ccc(-c2nn(-c3ccccc3)cc2C(=O)Nc2cccc(S(=O)(=O)N3CCOCC3)c2)cc1 -14%
CN(C)c1ccc(C=NCCc2ccc(S(N)(=O)=O)cc2)cc1 -3%
COc1ccccc1-n1c(C)nc2cc(C(=O)NCc3ccc4c(c3)OCO4)ccc21 -10%
CCOC(=O)c1ccc(N2C(=O)CC(N3CCN(C(=O)c4ccccc4)CC3)C2=O)cc1 (stereo unspecified) -1%
O=[N+]([O-])c1ccc(F)cc1Oc1nc(-c2cccnc2)nc2ccccc12 1%
COc1ccc(/C=N/N=C/c2c[nH]c(=O)c(C#N)c2Nc2ccccc2)cc1 11%
COc1cc(C2OC(c3cc(OC)c(OC)c(OC)c3)C(C)C2C)cc(OC)c1OC (stereo unspecified) -1%
CN(C)CCCCCN(C)Cc1cc2ccccc2o1 -2%
COc1ccc(C(=O)COC(=O)COc2ccc(C)c(C)c2)cc1 -2%
Cc1ccc(S(=O)(=O)N(C)c2ccc(OCC(=O)NC3=NCCS3)cc2)cc1 0%
CC(=O)NC1C(Oc2ccc(C)cc2)OC2COC(c3ccco3)OC2C1O (stereo unspecified) -6%
Cc1ccc(C(=O)C(=S)N2CCOCC2)cc1 -9%
COc1cc(CN2CCNC(=O)C2CC(=O)NCCc2ncccc2C)cc(OC)c1 (stereo unspecified) -3%
C=CCn1c(SCC(=O)CC(=O)OCC)nc2cc(C(=O)N3CCC(C(N)=O)CC3)ccc2c1=O -5%
Cc1ccc(C)c(NC(=O)CCC(=O)N/N=C2/CC(=O)CC(C)(C)C2)c1 0%
Cc1cc(C)c[n+](-c2nc3ccccc3nc2[N-]S(=O)(=O)c2cccs2)c1 -3%
O=C(Nc1cccc(C(F)(F)F)c1)c1ccc(N2CCNCC2)c([N+](=O)[O-])c1 0%
O=C(NCc1cccs1)C1CCN(S(=O)(=O)c2ccc(Cl)cc2)CC1 0%
CCN(CC(=O)NC(=O)NCc1ccccc1)Cc1nc2ccccc2c(=O)[nH]1 1%
C/C(=N/OC(=O)c1c(-c2c(F)cccc2Cl)noc1C)c1cnccn1 -3%
Cc1ccc(-c2nn(-c3cccc(F)c3)cc2CNCCc2ccncc2)o1 -2%
O=C(CSc1ccccc1F)NC1CCS(=O)(=O)C1 (stereo unspecified) 0%
